Reference: PubChem BioAssay AID463173 (ICCB-Longwood Screening Facility, Harvard Medical School, 2010)
Among all 52,000 compounds or so, about 4,300 (8.3%) were called active. No stated cut-off is given here; in the data, active means survival mostly below about 52% (no sharp cut-off); inactive means mostly above about 56%. Only a selection was taken, and actives are over-represented in it overall.

system: DeltatarO mutant; experiment: S. aureus survival, RN4220 and DeltatarO strains – OD600, teichoic acid synthesis inhibitors, primary screen (AID 463173); settings: S. aureus RN4220 wild type/DeltatarO growth, OD600, 18 h, active compounds read low, screened at 18.75 µg/mL (by protocol)

SMILES | survival
COc1cccc(C(c2nnnn2CCC(C)C)N2CCN(c3cccc(C)c3C)CC2)c1OC (stereo unspecified) | 82% (inactive)
COc1ccc(-c2n[nH]c3c2C(c2ccc(Cl)cc2Cl)NC3=O)cc1 (stereo unspecified) | -12% (active)
CCOC(=O)c1c(NC(=O)/C=C/c2ccc(C)cc2)sc2c1CCCC2 | 22% (active)
Cc1ccc(C(=O)Nc2cccc(OCc3cc(=O)n4c5c(sc4n3)CCCC5)c2)cc1 | 118% (inactive)
CCOc1ccc(N(CC)C(=O)c2cc3c(=O)oc4ccccc4c3s2)cc1 | 38% (active)
COC(=O)c1oc2ccc(Cl)cc2c1C | 65% (inactive)
COC(=O)c1ccc2c(=O)n(CCCCCC(=O)NCc3ccc(Cl)cc3)c(=O)[nH]c2c1 | 74% (inactive)
O=[N+]([O-])c1cc(-c2nc(-c3ccccc3)no2)ccc1N1CCN(c2ccccc2)CC1 | 77% (inactive)
Cc1cc(/C=C(\C#N)C(=O)Nc2ccccc2)c(C)n1-c1ccc(F)cc1 | 59% (inactive)
CCC1CCCCN1C(=O)Cn1c(=O)n(-c2ccccc2C(F)(F)F)c(=O)c2c(C)c(C(=O)N(C)C)sc21 (stereo unspecified) | 80% (inactive)
C=CCc1ccccc1OCC(O)CN1CCN(c2ccccc2)CC1 (stereo unspecified) | 83% (inactive)
COc1cccc(NC(=O)C2CCCN2S(=O)(=O)c2ccc3nc(-c4ccccc4)[nH]c3c2)c1 (stereo unspecified) | 44% (active)
CCOc1ccc(OCC)c(Nc2nc3ccc(Cl)cc3n3cnnc23)c1 | 65% (inactive)
CC1(C)Cc2ccccc2-c2nc(NN)[nH]c(=O)c21 | 67% (inactive)
CN(Cc1ccco1)S(=O)(=O)c1nnc(NC(=O)c2ccccc2Cl)s1 | 76% (inactive)
Cc1ccc(Cn2c(C(=O)O)c(CNCCc3cccs3)c3ccc(C)cc32)cc1 | 82% (inactive)
COc1ccc(CCNC(=O)c2ccc3c(c2)CCN3S(C)(=O)=O)cc1 | 82% (inactive)
Cc1ccc(-c2nc(CSc3nnc(C)n4c3cc3occc34)c(C)o2)cc1 | 72% (inactive)
Cc1cccc(N2CCN(S(=O)(=O)c3ccc(F)c(C(=O)Nc4cccc(Cl)c4C)c3)CC2C)c1 (stereo unspecified) | 85% (inactive)
COc1cccc(C(=O)Nc2c(C(=O)c3ccc(F)cc3)oc3ccccc23)c1 | 66% (inactive)
COC(=O)c1c(-c2ccc(Cl)cc2)noc1N1CCN(c2ccc(C(C)=O)cc2)CC1 | 81% (inactive)
CCOc1ccc(N2CC(NC(=O)c3ccc(S(=O)(=O)N4CCOCC4)cc3)CC2=O)cc1 (stereo unspecified) | 47% (active)
Cc1cccc(N(C)C(=O)C(Cc2ccccc2)NS(=O)(=O)c2cccc3nsnc23)c1 (stereo unspecified) | 74% (inactive)

SMILES | survival
CCOC(=O)c1ccc(NC(=O)CS(=O)(=O)Cc2nc(-c3ccc(C)cc3)oc2C)cc1 | 95% (inactive)
COc1cccc(-c2nc3c(C#N)c[nH]n3c2NC2CCCC2)c1OC | 64% (active)
COc1ccc(-c2noc(COc3ccc(Br)cc3C)n2)cc1OC | 33% (active)
Nc1nc(N)c(S(=O)(=O)c2ccccc2)c(Nc2ccc(Br)cc2)n1 | 44% (active)
CCOc1nc(NC(=O)NS(=O)(=O)Oc2cccc(F)c2)nc(-c2ccccc2)n1 | 74% (inactive)
Cc1cc(C)cc(OCC(=O)N(Cc2ccco2)Cc2ccccc2Cl)c1 | 73% (inactive)
CN(C(=O)c1nn(C)c2c1COc1ccccc1-2)c1cccc(C(F)(F)F)c1 | 81% (inactive)
COc1ccc(NC(=O)c2ccc(CN3C(=O)CCn4nc(C)cc43)cc2)c(OC)c1 | 99% (inactive)
c1ccc2c(c1)[nH]c1c(N3CCOCC3)ncnc12 | 68% (inactive)
COc1ccc(N2CCN(C(=O)Cn3c(-c4cccs4)cc4ccccc43)CC2)cc1 | 80% (inactive)
Cc1cccc(OCCSc2nc3ccccc3n2CC(=O)N2CCOCC2)c1 | 44% (active)
Cc1ccc(-n2nnnc2CNC(=O)c2ccc(F)cc2)cc1C | 106% (inactive)
COc1ccc(N(CC(=O)NCCc2ccccc2)S(=O)(=O)c2ccccc2)c(OC)c1 | 57% (inactive)
Cc1c(NC(=O)c2ccc(Cl)cc2)cc(C(C)C)c(O)c1S(=O)(=O)c1ccc(Cl)cc1 | 75% (inactive)
O=C(NCc1ccco1)C(c1ccccc1)N(CCc1ccccc1)C(=O)Cn1nnc2ccccc21 (stereo unspecified) | 99% (inactive)
CCOC(=O)c1cnc2c(OC)cccc2c1N1CCN(c2ccccc2F)CC1 | 1% (active)
COc1ccc(-c2nc(S(=O)(=O)c3ccc(C)cc3)c(N3CCCCC3)o2)cc1 | 54% (inactive)
COc1ccc(-c2nc(Cn3c(SCc4ccc(C)cc4)nc4cccnc43)c(C)o2)cc1OC | 113% (inactive)
COc1ccc(CN(C)c2ccc(-c3nc(-c4ccc(OC)c(OC)c4)no3)cc2[N+](=O)[O-])cc1 | 62% (inactive)
O=C(c1ccc(Br)cc1)N1CCN(CCc2ccncc2)CC1 | 78% (inactive)
Cc1ccc(-c2nc3cc(Cl)ccc3o2)cc1NC(=O)c1cc([N+](=O)[O-])ccc1N1CCOCC1 | 57% (inactive)
Cc1cccc(C(=O)Nc2c(-c3ccc(F)cc3)nc3ccccn23)c1 | 91% (inactive)
COc1ccc(CCNC(=O)c2csc3c2CCCCC3)c(OC)c1 | 66% (inactive)

SMILES | survival
CCn1cc(C(=O)NCCc2ccc(Cl)cc2)c(=O)c2cc(S(=O)(=O)N3CCc4ccccc4C3)ccc21 | 54% (active)
Cc1ccc2nc(-c3ccc(Cl)c(NC(=O)c4ccc(Br)o4)c3)oc2c1 | 48% (inactive)
CCc1ccc(S(=O)(=O)c2nnn3c2nc(Nc2cc(OC)cc(OC)c2)c2cc(Cl)ccc23)cc1 | 102% (inactive)
COc1ccccc1CNC(=O)c1cc(S(=O)(=O)N2CCCC(C)C2)cn1C (stereo unspecified) | 93% (inactive)
Cc1c(Cl)cccc1-c1ccc(C(=O)Nc2ccc3oc(-c4cccnc4)nc3c2)o1 | 55% (inactive)
CCNC(=O)c1nn(-c2ccccc2C)nc1CO | 106% (inactive)
CC1CCN(c2ccc(NC(=O)c3cccc(Cl)c3)cc2C(=O)O)CC1 | 87% (inactive)
CCc1c(C)sc(NC(=O)c2cc(-c3cccc(Cl)c3)on2)c1C#N | 69% (inactive)
CCSc1nc2n(n1)C(c1ccc(Cl)cc1Cl)C(C(=O)Nc1ccccc1C)=C(C)N2 (stereo unspecified) | 67% (inactive)
COCC(=O)Nc1nc(-c2ccccc2)cs1 | 112% (inactive)
CCOC(=O)c1c(C)n(-c2ccccc2)c2ccc(OC(=O)c3ccccc3Cl)cc12 | 54% (inactive)
COc1ccc2c(c1)CCc1c(C(=O)Nc3c(C)nn(Cc4ccccc4)c3C)noc1-2 | 118% (inactive)
CCN(c1ccccc1)c1ncnc2c1cnn2-c1ccc(C)cc1C | 55% (inactive)
O=C(CCCN1C(=O)C(c2ccccc2)Oc2cccnc21)Nc1ccccc1C(F)(F)F (stereo unspecified) | 100% (inactive)
CCOC(=O)c1oc2ccc(S(=O)(=O)n3nc(-c4cc(OC)c(OC)c(OC)c4)cc3N)cc2c1C | 73% (inactive)
Cc1ccc(NC(=O)Cn2c(SCc3cccc(F)c3)nc3ccncc32)c(C)c1 | 83% (inactive)
Cc1ccc(NC(=O)c2cc(-c3cccs3)nc3ccccc23)c(C)c1 | 57% (active)
Cc1ccc(Cl)cc1N1CCN(C(=O)C2CCCN(Cc3nc(-c4cccc(Cl)c4)oc3C)C2)CC1 (stereo unspecified) | 66% (inactive)
CS(=O)(=O)N1CCc2cc(C(=O)Nc3ccc(Cl)c(C(F)(F)F)c3)ccc21 | 33% (active)
O=C(NCCc1ccccc1)c1ccc(CSc2nc3ccncc3n2Cc2ccccc2)cc1 | 73% (inactive)
O=C(Nc1ccc(C(F)(F)F)cc1)c1cc(S(=O)(=O)NC2CCCCC2)ccc1F | 92% (inactive)
CCOC(=O)c1ccc(NC(=O)c2nn(C)c3c2COc2ccccc2-3)cc1 | 106% (inactive)
CN(C)c1oc(-c2ccc(COc3ccccc3)o2)nc1C#N | 39% (active)

SMILES | survival
Cc1ccc(NC(=O)C2CCN(c3ncccn3)CC2)cc1F | 53% (active)
COc1cccc(C(=O)N(Cc2ccc(C)o2)C2CCS(=O)(=O)C2)c1 (stereo unspecified) | 96% (inactive)
COc1cc(OC)c(NC(=O)Cn2cnc3sc(C)c(S(=O)(=O)N4CCN(C)CC4)c3c2=O)cc1Cl | 157% (inactive)
CC1CCCN(c2ncnc3c2nnn3C)C1 (stereo unspecified) | 75% (inactive)
CC(=O)Nc1cc(NC(C)=O)cc(-c2nc3ccccc3[nH]2)c1 | 83% (inactive)
O=C(NCc1ccccc1Cl)C1CCN(C(=O)N2CCOc3ccccc32)CC1 | 83% (inactive)
COc1cccc(Nc2sc(C(=O)c3ccc(F)cc3)c(N)c2C(=O)NCc2ccc(C)cc2)c1 | 91% (inactive)
Cc1ccc(N2CCN(C(=O)Cn3ncc4c([nH]c5ccc(C)cc54)c3=O)CC2)c(C)c1 | 94% (inactive)
COc1cccc(CNC(=O)c2c(O)nc3ccccn3c2=O)c1 | 43% (active)
CCc1ccccc1N1C(=O)CC(N2CCc3ccccc32)C1=O (stereo unspecified) | 102% (inactive)
CCCSc1ncc(Cl)c(C(=O)Nc2c(C(=O)Nc3ccc(C)cc3)oc3ccccc23)n1 | 62% (inactive)
CS(=O)(=O)N1CCC(c2nc(-c3ccc(S(=O)(=O)NCC4CCCO4)cc3)no2)CC1 (stereo unspecified) | 85% (inactive)
COc1cc(O)ccc1C1CC(=O)Nc2c1c(=O)nc(SCc1ccccc1C)n2C (stereo unspecified) | 93% (inactive)
Cc1cc2c(cc1C)C(C)CC(C)(C)N2 (stereo unspecified) | 94% (inactive)
CCCCC(CC)CNC(=O)CCCc1nnc2n(CCC)c(=O)c3sccc3n12 (stereo unspecified) | 75% (inactive)
CCCCNC(=O)C1CCN(c2nc3ccccc3nc2C(F)(F)F)CC1 | 115% (inactive)
CCOc1ccc(-n2ccnc2SCC(=O)Nc2ccc3c(c2)OCO3)cc1 | 81% (inactive)
O=S(=O)(c1ccccc1)c1nc(-c2cccc(Cl)c2)oc1NCc1ccccc1 | 83% (inactive)
Cc1ccc(C)c(N2CCN(c3ncnc4onc(C)c34)CC2)c1 | 90% (inactive)
O=C(NCCc1ccc(Cl)cc1)c1c2c(nc3ccccc13)C(=O)N(C1CCCCC1)C2 | 92% (inactive)
CC(C)Sc1ncc(Cl)c(C(=O)Nc2c(C(=O)Nc3ccccc3)oc3ccccc23)n1 | 61% (inactive)
COC(=O)c1cc(NC(=O)[C@H](CCS(C)(=O)=O)N2Cc3ccccc3C2=O)cc(C(=O)OC)c1 | 86% (inactive)
